An excerpt weighted towards active compounds, which were near 7.4% of everything screened.
NPC1 prom act = qHTS Assay for NPC1 Promoter Activators | Huh7 NPC1 promoter luciferase reporter, 24 h | Potency, µM (series often up to 9.22 µM), without a hit: top-dose activation, actives largely listed as activators | 320,000 tested, 2.4% active; also: % of control where 0% means no effect; nearly all actives have a fitted effect of over 60% in size
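Luminescence from an NPC1 promoter-driven luciferase reporter in stably transfected Huh7 cells was measured after 24 h compound treatment at 37 °C, followed by 10 min ambient incubation with luciferase detection reagent.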
SMN2 splice up = qHTS Assay for Enhancers of SMN2 Splice Variant Expression; 210,000 tested, 2.8% active; Potency, µM (doses to about 46.1 µM), without a hit: at the top dose activity change, positive = activation, actives largely listed as activators; HEK293 SMN2-luciferase splicing reporter, luminescence, 30-36 h; also: % of control where 0% means no effect; nearly all actives have a fitted effect of over 55% in size
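HEK293 cells carry an SMN2 minigene-luciferase reporter in which exon 7 inclusion puts luciferase in frame. Cells were seeded at 2000 cells/well, attached for 10-12 hours, then exposed to compounds for 30-36 hours at 37C before ONE-Glo luminescence.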
FLuc modulator = qHTS profiling assay for firefly luciferase inhibitor/activator using purifed enzyme and Km concentrations of substrates (counterscreen for miR-21 project); Luciferin 4-monooxygenase (Photinus pyralis), P08659; purified FLuc, Km substrates, luminescence inhibition; Potency, µM (titrated, usually from 57.5 µM), for the others: top-dose activity change, negative = inhibition, most hits filed as inhibitors; 360,000 tested, 6.9% active;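 also: plate controls were vehicle for no effect and reference inhibitor for full effect; nearly all actives have a fitted effect of over 55% in size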
Target sequence (P08659 whole entry, looked up): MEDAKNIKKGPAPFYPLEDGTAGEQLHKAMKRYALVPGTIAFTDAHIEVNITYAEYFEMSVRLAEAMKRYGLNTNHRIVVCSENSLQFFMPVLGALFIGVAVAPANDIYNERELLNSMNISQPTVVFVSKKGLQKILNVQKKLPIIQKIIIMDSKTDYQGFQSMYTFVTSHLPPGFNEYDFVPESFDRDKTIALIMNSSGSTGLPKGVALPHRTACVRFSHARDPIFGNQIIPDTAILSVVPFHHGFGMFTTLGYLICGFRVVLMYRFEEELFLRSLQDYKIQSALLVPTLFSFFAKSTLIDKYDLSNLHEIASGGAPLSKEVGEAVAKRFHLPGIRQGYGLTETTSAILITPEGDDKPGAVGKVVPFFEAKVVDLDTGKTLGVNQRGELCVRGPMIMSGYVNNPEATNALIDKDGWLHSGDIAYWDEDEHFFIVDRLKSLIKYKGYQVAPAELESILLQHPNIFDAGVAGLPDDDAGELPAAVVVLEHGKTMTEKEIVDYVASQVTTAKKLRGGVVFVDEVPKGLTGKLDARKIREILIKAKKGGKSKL
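Biochemical qHTS of compounds, final roughly 60 µM downward over six points, against 10 nM purified firefly luciferase using Km concentrations of substrates (10 uM D-luciferin, 10 uM ATP) in Tris acetate pH 7.5 buffer; luminescence output.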
Rab9 promoter act = qHTS Assay for Rab9 Promoter Activators | AID 485297, 2010 | Potency, µM (doses to about 9.22 µM), for the others: top-dose activation, negative = inhibition, hits mostly activators | 320,000 tested, 2.8% active | Huh7 Rab9 promoter-luciferase reporter, luminescence, 24 h; also: % of control where 0% means no effect; nearly all actives have a fitted effect of over 60% in size
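Luminescence from Amplite-detected luciferase (10 minutes, ambient) reports Rab9 promoter activation. Before that, stable Rab9-luciferase Huh7 cells (1500/well, reduced-serum OP-MEM I plus 10% FBS) were exposed to compound for 24 hours at 37C.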
ELG1 genotox = qHTS screen for small molecules that induce genotoxicity in human embryonic kidney (HEK293T) cells expressing luciferase-tagged ELG1. AID 504466, 2011. 330,000 tested, 1.3% active. Potency, µM (highest dose often 46 µM), for inactives: at the highest dose activity change, positive = activation, most hits filed as activators. HEK293T ELG1-luciferase reporter, luminescence, 16 h; also: % of control where 0% means no effect; nearly all actives have a fitted effect of over 60% in size
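16 hr compound incubation (37 °C, 5% CO2) of HEK293T cells carrying luciferase-tagged ELG1; luciferase then measured by ONE-Glo luminescence after 30 min at RT.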
p53 reactivator = qHTS assay for re-activators of p53 using a Luc reporter; 320,000 tested, 0.063% active; H1299 p53-A138V BP100-luciferase reporter, luminescence, 24 h; Potency, µM (doses to about 92.2 µM), inactives show at the highest dose activity change, positive = activation, most hits filed as activators; AID 504706, 2011; also: % of control where 0% means no effect; nearly all actives have a fitted effect of over 45% in size
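H1299 (p53-null), stable ts p53-A138V + BP100-Luc; 1000 cells/well, Opti-MEM/10% FBS; cpd 4 pt, 1:5; 24 h, 37 deg C, 5% CO2; detection reagent 10 min RT; luminescence.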
An asterisk follows results filed as active; ? = inconclusive; . = no result given; [ ] = remark or other dose. Calls follow the shape of the dose curve; as a rule, active = well fitted curve in the direction sought with a large enough effect; inconclusive = small, poorly fitted or top-dose-only effect, or another doubt; inactive = no such curve, though single readings can be large; an effect the other way counts as inactive or inconclusive. Potency is read from the fitted curve at half-maximal effect.

SMILES | NPC1 prom act | SMN2 splice up | FLuc modulator | Rab9 promoter act | ELG1 genotox | p53 reactivator
O=C(NCCc1ccccc1)c1noc2c1CCc1ccccc1-2 | 16.9% | 15.7% | -15.6% | ? | 7.7% | ?
Cc1ccnc(NC(=O)c2ccc([N+](=O)[O-])s2)c1 | 3.16µM* | . | 13.5µM* | 3.55µM* | ? | ?
CCCNC(=S)NNC(=O)c1cc(-c2cccnc2)nc2ccccc12 | -1.3% | . | 19µM* | -8.9% | -2.1% | 16.7%
Cc1cc(N(CCO)CCO)ccc1N=Nc1cc(F)ccc1F | ? | ? | 23.9µM* | ? | ? | 6.8%
Cc1ccc(-c2cc(C(=O)NCc3cnn(C)c3)c3cc(Br)ccc3n2)cc1 | 3.6% | -2.8% | 1.07µM* | 24.4% | ? | 18.3%
COc1ccc(C(=O)/C=C/NCc2ccc(F)cc2)cc1OC | 2.0% | . | -18.5% | 0.3% | 1.0% | 3.1%
Cc1cc(C)c2c(NC(=S)NC(=O)c3ccccc3)nn(C)c2n1 | -1.3% | -10.5% | 0.3% | -0.8% | -0.6% | 2.8%
C/C=C/CSc1nc2c(c(=O)[nH]c(=O)n2C)n1Cc1ccc(C)cc1 | 0.3% | -3.3% | 2.0% | 0.0% | 20.6µM* | 0.6%
Cc1ccccc1NC(=O)CCCNC(=O)c1ccc(Cl)cc1 | 0.8% | . | 1.8% | -0.2% | -0.2% | 1.1%
O=c1cc(-c2ccccc2)[nH]c2nc3ccccc3n12 | 3.55µM* | 3.98µM* | 0.953µM* | 2µM* | 2.31µM* | -5.6%
COCCCN=C1NN=C(c2cc(C)n(-c3ccccc3)c2C)CS1 | ? | -63.0% | 4.26µM* | 1.26µM* | ? | ?
Cc1cccc(CNC(=O)CN2C(=O)CSc3c2c(C)nn3-c2ccccc2)c1 | . | . | 1.8% | . | . | .
CN(CC(=O)N1CCCCCC1)S(=O)(=O)c1ccccc1 | 3.16µM* | . | ? | ? | ? | ?
N=C1/C(=C/c2ccc(-c3cccc(C(=O)O)c3)o2)C(=O)N=C2SC=C(c3ccccc3)N12 | 0.1% | 16.7% | 23.9µM* | 25.0% | 1.8% | 1.2%
CCOC(=O)c1ccc(Nc2nc3nonc3nc2Nc2cccc(C)c2C)cc1 | . | -42.1% | ? | . | . | .
C/C=C\C=C/C(=O)Nc1cccc(C2=NOC3(C2)C[C@@H](C(N)=O)N(C(=O)c2ccc(Cl)cc2)C3)c1 (stereo not given in full) | 2.6% | . | 15.1µM* | 9.1% | 3.3% | 2.9%
O=C(CCc1ccccc1)NC(=S)Nc1cccc(C(=O)O)c1 | 1.41µM* | . | 4.78µM* | 3.16µM* | ? | 2.4%
Cc1cccc(NC(=O)c2ccc(NC(=O)c3ccccc3Br)cc2)c1 | 1.5% | . | -17.2% | -1.2% | -14.5% | 5.5%
Cc1ccc(CNC(=O)Nc2ccccc2)cc1 | ? | 15.8µM* | 12µM* | 2.51µM* | 9.2µM* | 16.1%
O=C1/C(=C/c2ccccc2)CSc2sccc21 | 15.0% | 5.2% | ? | 20.5% | ? | 5.2%
C/C(=N\NC(=O)c1cc(Br)ccc1O)c1cccs1 | 2µM* | 17.8µM* | 10.7µM* | 3.55µM* | ? | 3.5%
CCN1CCN(C(c2ccccc2)c2sc3nc(-c4ccco4)nn3c2O)CC1 (stereo not given) | . | . | 3.4% | . | . | .
COc1ccc2c(C)cc(SCC(=O)Nc3nsc(-c4ccccc4C)n3)nc2c1 | . | 3.2% | -9.5% | . | . | .
c1ccc2c(c1)oc1c(NCC3CCCO3)ncnc12 (stereo not given) | -3.6% | -0.4% | 16.9µM* | 11.1% | 1.7% | 29.6%
O=C(Nc1ccc(O)c(C(=O)O)c1)Oc1ccccc1 | 0.9% | . | 13.5µM* | 12.0% | 2.9% | 3.3%
SMILES | NPC1 prom act | SMN2 splice up | FLuc modulator | Rab9 promoter act | ELG1 genotox | p53 reactivator
COC(/C=C/Nc1ccc(OC)cc1)=C(C#N)C#N | -5.9% | 12.5% | -0.9% | -24.1% | -0.4% | 21.7%
Cn1cc(Br)c(C(=O)NC2CCCCC2)n1 | 0.7% | 22.4% | -0.4% | -0.5% | 2.9% | ?
COc1cccc(NC(=O)Cc2nc(-c3ccccc3)sc2-c2ccc(C)cc2)c1 | 3.1% | 1.5% | 15.1µM* | 8.4% | 1.4% | ?
O=C(O)c1ccccc1NC(=O)c1cc2ccccc2oc1=O | 3.55µM* | . | 7.57µM* | 2.82µM* | ? | ?
Cc1nc2c(-c3ccccc3)c(C)[nH]n2c(=O)c1Cc1ccc(C(C)C)cc1 | . | -0.8% | -1.4% | . | . | .
CN(C)c1ccc(C2CC(c3ccccc3)=Nc3nc(-c4ccccc4)cn32)cc1 (stereo not given) | -1.1% | 28.4% | 13.5µM* | 2.1% | 4.5% | ?
CCCCOc1ccc(C(=O)Nc2ccc(OCC(=O)N3CCOCC3)cc2)cc1 | ? | . | 1.07µM* | 22.2% | 8.7% | -9.8%
O=c1[nH][nH]c(C(F)(F)F)c1C=Nc1ccccc1Cl | -3.6% | -9.0% | ? | 1.5% | 0.0% | -2.9%
Cc1cc(NC(=O)c2ccc(NC(=O)CCS(=O)(=O)c3cccs3)cc2)ccc1Br | . | 15.8µM* | -1.9% | . | . | .
Cc1ccc(-c2cc(C(=O)Nc3cccnc3)[nH]n2)c(O)c1C | ? | . | 3.38µM* | 3.98µM* | 9.2µM* | ?
CCC(CNC(=O)c1c(C)nn(-c2ccccc2)c1Cl)c1ccccc1 (stereo not given) | -0.7% | . | 3.3% | 0.6% | -3.6% | 11.9%
O=C1c2ccccc2S(=O)(=O)N1CC1CC(c2ccccc2)=NO1 (stereo not given) | 3.16µM* | 13.6% | 6.01µM* | 1.41µM* | 4.11µM* | 26.9%
C=CCOc1ccccc1CNc1ccc2c(c1)OCCO2 | ? | -28.9% | 0.849µM* | ? | ? | 11.2%
COc1ccc(NC(=O)CCCC(=O)c2ccccc2)cc1OC | -2.0% | . | -19.8% | 10.8% | -0.7% | 8.6%
Cc1cc(C(=O)Nc2ccc(OCc3ccccc3)cc2)c(C)o1 | ? | ? | 16.9µM* | ? | ? | 6.6%
CCOC(=O)Cc1csc(NC(=O)/C=C/c2ccc(OC)cc2)n1 | 28.6% | -13.0% | 1.35µM* | 11.5% | -2.2% | 5.7%
O=C(O)Cn1cc(C(=O)c2cccs2)c2ccccc21 | 1.4% | 1.8% | ? | -6.9% | 0.1% | 5.7%
Cc1ccc(-c2nnc(Cc3ccc(Cl)cc3)o2)cc1 | 23.4% | 21.3% | 16.9µM* | 28.4% | 16.4µM* | ?
Cc1nn(-c2ccccc2)c(C)c1/C=N/NC(=O)c1cc(-c2ccccc2)n[nH]1 | -7.0% | 3.9% | ? | -18.4% | -15.5% | -11.8%
COc1ccc(CNC(=O)c2cc3oc4ccccc4c3n2C)cc1OC | . | ? | -11.7% | . | . | .
CCN(CCn1cccn1)C(=O)CCc1nnc(CCCc2ccccc2)o1 | ? | 11.2µM* | 15.1µM* | 2.82µM* | 16.4µM* | 10.5%
COC(=O)Nc1sc2c(c1C(N)=O)CCC(C)C2 (stereo not given) | -3.8% | . | ? | -8.3% | -0.4% | -3.8%
